# From the antibiotic and cytotoxicity screens of Wong et al. (2023)
# In all, about 39,000 compounds went through this assay and about 1,500 (3.8%) were called active. This is one part of a sample in which actives are shown more often than they occur.
# System: HSkMC (human skeletal muscle cells)
# Experiment: cytotoxicity call (relative viability < 0.9)
# Settings: 10 µM
row,Compound,cytotoxicity call
1,COc1ccc(NC(=O)Nc2ccc3c(c2)CC(=O)N([C@H](C)CO)C[C@H](C)[C@@H](CN(C)Cc2ccc(C(F)(F)F)cc2)O3)cc1,inactive
2,C[C@@H]1CCCCO[C@@H](CN(C)C(=O)Nc2ccc(C(F)(F)F)cc2)[C@H](C)CN([C@@H](C)CO)C(=O)c2cc(NS(=O)(=O)c3ccc(F)cc3)ccc2O1,inactive
3,C[C@@H]1CN([C@H](C)CO)C(=O)c2cccc(NC(=O)C3CC3)c2O[C@H]1CN(C)S(=O)(=O)c1ccc(Cl)cc1,inactive
4,C[C@@H]1CN([C@@H](C)CO)C(=O)Cc2cc(NC(=O)NC3CCCCC3)ccc2O[C@@H]1CN(C)C(=O)Nc1cccc2ccccc12,inactive
5,C[C@@H]1CN([C@H](C)CO)C(=O)c2cc(NC(=O)Nc3ccccc3)ccc2O[C@@H]1CN(C)Cc1ccc(C(F)(F)F)cc1,active
6,C[C@H]1CN([C@@H](C)CO)C(=O)Cc2cc(NC(=O)Nc3ccc(Cl)c(Cl)c3)ccc2O[C@H]1CN(C)S(=O)(=O)c1ccc(Oc2ccccc2)cc1,inactive
7,CC1(C)CN(C(=O)Cn2nccn2)C[C@]1(C)O,inactive
8,Cc1ccc(S(=O)(=O)Nc2ccc3c(c2)C(=O)N([C@H](C)CO)C[C@@H](C)[C@H](CN(C)Cc2ccc(Cl)c(Cl)c2)OCCCC[C@H](C)O3)cc1,inactive
9,COc1ccc(S(=O)(=O)Nc2ccc3c(c2)CC(=O)N([C@@H](C)CO)C[C@@H](C)[C@@H](CN(C)C(=O)Nc2c(C)noc2C)O3)cc1,inactive
10,C[C@@H]1CN([C@@H](C)CO)C(=O)c2cccc(NC(=O)Nc3ccc(C(F)(F)F)cc3)c2O[C@H]1CN(C)Cc1ccc(Cl)c(Cl)c1,active
11,COc1ccc(NC(=O)Nc2ccc3c(c2)C(=O)N([C@@H](C)CO)C[C@@H](C)[C@H](CN(C)S(=O)(=O)c2ccc(Cl)cc2)OCCCC[C@@H](C)O3)cc1,inactive
12,C[C@H](CO)N1C[C@H](C)[C@@H](CN(C)C(=O)Cc2ccccn2)Oc2cc(C#Cc3ccccc3)ccc2S1(=O)=O,inactive
13,C[C@@H]1CN([C@H](C)CO)C(=O)c2cc(NS(=O)(=O)c3ccccc3)ccc2O[C@H]1CN(C)Cc1ccc(-c2ccccc2)cc1,inactive
14,C[C@@H]1CN([C@@H](C)CO)C(=O)Cc2cc(NC(=O)CCCCCC(=O)Nc3ccccc3N)ccc2O[C@@H]1CN(C)Cc1ccc(C(F)(F)F)cc1,active
15,COc1ccc(C#Cc2cnc3c(c2)C(=O)N([C@@H](C)CO)C[C@@H](C)[C@H](CN(C)CC2CCOCC2)O3)cc1,inactive
16,C[C@H](CO)N1C[C@H](C)[C@H](CN(C)Cc2ccc(-c3ccccc3)cc2)Oc2ccc(NC(=O)Cc3cn(C)c4ccccc34)cc2C1=O,active
17,NC1CCCCC1N.O=C1[O][Pt][O]C1=O (centres undefined),inactive
18,C[C@H]1CCCCO[C@H](CN(C)C(=O)Nc2ccc(F)cc2)[C@@H](C)CN([C@@H](C)CO)C(=O)c2cc(NC(=O)CCC(F)(F)F)ccc2O1,inactive
19,C[C@H]1CN([C@@H](C)CO)C(=O)c2ccccc2-c2ccccc2CO[C@@H]1CN(C)Cc1cccc(C(F)(F)F)c1,inactive
20,Cc1noc(C)c1NC(=O)N(C)C[C@@H]1OCCCC[C@H](C)Oc2ccc(NS(=O)(=O)c3ccc(F)cc3)cc2C(=O)N([C@H](C)CO)C[C@@H]1C,inactive
21,C[C@@H]1CN([C@@H](C)CO)C(=O)c2cc(N(C)C)ccc2O[C@H]1CN(C)S(C)(=O)=O,inactive
22,C[C@H](CO)N1C[C@H](C)[C@@H](CN(C)Cc2ccc(-c3ccccc3)cc2)Oc2ccc(NC(=O)Nc3cccc4ccccc34)cc2C1=O,inactive

row,Compound,cytotoxicity call
1,COc1ccc(S(=O)(=O)Nc2ccc3c(c2)C(=O)N([C@H](C)CO)C[C@H](C)[C@@H](CN(C)Cc2ccc(-c4ccccc4)cc2)O3)cc1,inactive
2,C[C@@H]1CN([C@@H](C)CO)C(=O)Cc2cc(NS(=O)(=O)c3ccc(F)cc3)ccc2O[C@H]1CN(C)Cc1ccc(Oc2ccccc2)cc1,inactive
3,Cc1ccc(S(=O)(=O)N(C)C[C@H]2Oc3ccc(NC(=O)CCCN(C)C)cc3CC(=O)N([C@@H](C)CO)C[C@@H]2C)cc1,inactive
4,COc1ccc(CN(C)C[C@@H]2OCCCC[C@H](C)Oc3ccc(NC(=O)Nc4ccc(C(F)(F)F)cc4)cc3C(=O)N([C@@H](C)CO)C[C@@H]2C)cc1,active
5,C[C@H](CO)N1C[C@H](C)[C@@H](CN(C)Cc2ccc(Cl)c(Cl)c2)Oc2ccc(NC(=O)Nc3ccccc3)cc2CC1=O,inactive
6,CN(C)C/C=C/C(=O)Nc1ccc(C(=O)Nc2cccc(Nc3ncc(Cl)c(-c4c[nH]c5ccccc45)n3)c2)cc1,active
7,C[C@@H]1CN([C@H](C)CO)C(=O)c2cccc(NS(=O)(=O)c3ccc(F)cc3)c2O[C@@H]1CN(C)S(=O)(=O)c1ccc(F)cc1,inactive
8,C[C@@H]1CCCCO[C@@H](CN(C)C(=O)C2CCCCC2)[C@@H](C)CN([C@@H](C)CO)C(=O)c2cc(NC(=O)CCC(F)(F)F)ccc2O1,inactive
9,C[C@@H]1CCCCO[C@@H](CN(C)C(=O)CCCN(C)C)[C@@H](C)CN([C@H](C)CO)C(=O)c2cc(NC(=O)Nc3ccc(C(F)(F)F)cc3)ccc2O1,inactive
10,O=C(C[C@H]1CC[C@@H]2[C@H](COC[C@H](O)CN2S(=O)(=O)c2ccc(Cl)cc2)O1)NCCN1CCCCC1,inactive
11,C[C@@H]1CCCCO[C@H](CN(C)C(=O)c2ccccc2)[C@@H](C)CN([C@@H](C)CO)C(=O)c2cc(NC(=O)NC3CCCCC3)ccc2O1,inactive
12,CN(C)c1ncnc2c1ncn2[C@H]1O[C@@H](CO)[C@@H](N)[C@@H]1O,inactive
13,COc1cc(NC(=O)Cn2cnc3c2c(=O)n(C)c(=O)n3C)cc(OC)c1OC,inactive
14,Cc1ccc(S(=O)(=O)N(C)C[C@H]2Oc3ccc(NC(=O)C4CC4)cc3CC(=O)N([C@@H](C)CO)C[C@H]2C)cc1,inactive
15,C[C@H]1CC=CC[C@@H](c2ccc3c(c2)OCO3)NC(=O)[C@H](Cc2ccccc2)N(C)C(=O)c2ccccc2O1,inactive
16,C[C@H](CO)N1C[C@H](C)[C@@H](CN(C)C(=O)c2cnccn2)Oc2ncc(C#CCC3CCCC3)cc2C1=O,inactive
17,C[C@](N)(Cc1ccc(O)c(O)c1)C(=O)O,inactive
18,CO[C@H]1CN(C)C(=O)c2cc(NS(=O)(=O)CC(F)(F)F)ccc2OC[C@@H](C)N(Cc2ccccn2)C[C@H]1C,inactive
19,C[C@@H]1CN([C@@H](C)CO)C(=O)Cc2cc(NS(=O)(=O)c3cn(C)cn3)ccc2O[C@H]1CN(C)CC1CCCCC1,inactive
20,C[C@@H]1CCCCO[C@@H](CN(C)C(=O)Nc2ccc(C(F)(F)F)cc2)[C@@H](C)CN([C@H](C)CO)C(=O)c2cc(NC(=O)CCCCCC(=O)Nc3ccccc3N)ccc2O1,inactive
21,C[C@H]1CN([C@@H](C)CO)C(=O)c2cccc(NC(=O)c3cnccn3)c2O[C@H]1CN(C)Cc1ccncc1,inactive
22,COc1ccc2c3c([nH]c2c1)[C@@H](CO)N(C[C@]13CN(CCc2ccccc2)C1)C(=O)CN1CCOCC1,inactive

row,Compound,cytotoxicity call
1,CC(C)NC(=O)N(C)C[C@H]1Oc2c(NC(=O)C3CCOCC3)cccc2C(=O)N([C@@H](C)CO)C[C@H]1C,inactive
2,C[C@@H]1CN([C@@H](C)CO)C(=O)Cc2cc(NC(=O)Cn3cnnn3)ccc2O[C@H]1CN(C)S(=O)(=O)c1cn(C)cn1,inactive
3,O=c1nc[nH]c2c1ncn2[C@H]1CC[C@@H](CO)O1,inactive
4,CO[C@H](CN(C)C(=O)C1CCOCC1)[C@H](C)CN(C(=O)Nc1ccc(C(F)(F)F)cc1)[C@@H](C)CO,inactive
5,CN(C)c1ccc2nc3ccc(N(C)C)cc3[s+]c2c1.O.[Cl-],active
6,C[C@H](CO)N1C[C@H](C)[C@H](CN(C)C(=O)Nc2ccc(F)cc2)Oc2c(NC(=O)Nc3ccc(C(F)(F)F)cc3)cccc2C1=O,active
7,COc1ccc(S(=O)(=O)Nc2ccc3c(c2)C(=O)N([C@@H](C)CO)C[C@H](C)[C@H](CN(C)S(=O)(=O)c2ccccc2)O3)cc1,inactive
8,O=C(N[C@@H](c1ccc(-c2ccccc2)cc1)c1cnccn1)C1CCN(CCOc2ccc(F)cc2)CC1,inactive
9,Cc1noc(C)c1S(=O)(=O)N(C)C[C@H]1Oc2ccc(NS(C)(=O)=O)cc2CC(=O)N([C@@H](C)CO)C[C@H]1C,inactive
10,COC(=O)CCc1ccc(OC)cc1O,inactive
11,O=C(C[C@H]1C[C@@H]2c3cc(NC(=O)Nc4ccc(C(F)(F)F)cc4)ccc3O[C@@H]2[C@H](CO)O1)NC1CCCCC1,inactive
12,CC(C)(N)c1ccccc1Br,inactive
13,Cc1ccc(S(=O)(=O)N(C)C[C@H]2Oc3ccc(NC(=O)Nc4ccc(C(F)(F)F)cc4)cc3C(=O)N([C@H](C)CO)C[C@@H]2C)cc1,inactive
14,OC[C@H]1O[C@@H](n2cnc3c(NCc4ccco4)ncnc32)[C@H](O)[C@@H]1O,inactive
15,CNC(=O)c1ccccc1N,inactive
16,C[C@@H]1CN([C@H](C)CO)C(=O)CCCn2nncc2CO[C@@H]1CN(C)Cc1ccc(C(=O)Nc2ccccc2N)cc1,inactive
17,COc1cccc(NC(=O)N2C[C@@H](O)COC[C@H]3O[C@H](CC(=O)NCCCN4CCOCC4)CC[C@@H]32)c1,inactive
18,COc1ccc(S(=O)(=O)N(C)C[C@@H]2OCCCC[C@H](C)Oc3ccc(NC(=O)Nc4ccc(C(F)(F)F)cc4)cc3C(=O)N([C@@H](C)CO)C[C@H]2C)cc1,inactive
19,C[C@@H]1CCCCO[C@@H](CN(C)C(=O)C2CCCCC2)[C@@H](C)CN([C@H](C)CO)C(=O)c2cc(NC(=O)Nc3cccc4ccccc34)ccc2O1,inactive
20,C[C@@H]1CN([C@H](C)CO)C(=O)c2cc(NC(=O)Nc3ccccc3)ccc2O[C@@H]1CN(C)C(=O)Nc1cccc2ccccc12,active
